Measurements published in the supplement of paper PMC12024424.
Where a name gives a salt, the structure may show the parent alone.

These compounds were tested on Staphylococcus aureus Sa2 (MRSA, cystic fibrosis isolate) (assay: growth reduction vs untreated control (OD550); higher = stronger antibacterial activity). Settings: 0.1 mM; 24 h.
Experimental: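 Single-dose screen of the MedChem Express Drug Repurposing Library (0.1 mM, 1% DMSO) against planktonic MRSA S. aureus Sa2 (CF isolate) in TSB in 96-well plates, 37 °C aerobic, 24 h. Assays were run in triplicate and repeated twice.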
`CC(C)(C)C#Cc1cc(N(C(=O)[C@H]2CC[C@H](C)CC2)[C@H]2CC[C@H](O)CC2)c(C(=O)O)s1` [Lomibuvir] gave a growth reduction of 91.1%.
`CCc1cc(-c2noc(-c3cc(OC)nc(C4CCCC4)c3)n2)cc(C)c1OC[C@@H](O)CO` [Cenerimod] gave a growth reduction of 100%.
`Cc1nc2sccn2c(=O)c1CCN1CCC(=C(c2ccc(F)cc2)c2ccc(F)cc2)CC1` [Ritanserin] showed a growth reduction of 97.5%.
`Cc1ccc(-n2[nH]c(C)c(N=Nc3cccc(-c4cccc(C(=O)O)c4)c3O)c2=O)cc1C` [Eltrombopag] gave a growth reduction of 96.5%.
For `Cc1nc2c([nH]1)-c1ccccc1N(C(=O)c1ccc(NC(=O)c3ccccc3-c3ccccc3)cc1)CC2` [Conivaptan (hydrochloride)], the growth reduction was 90.4%.
`CNCc1ccc(C)c(NC(=O)c2ccc(Nc3nc(-c4ccccc4)c4ccccc4n3)cc2)c1` was tested, and the growth reduction was 100%.
`COc1cc(NS(C)(=O)=O)ccc1Nc1c2ccccc2nc2ccccc12` [Amsacrine (hydrochloride)] showed a growth reduction of 93.4%.
For `CC/C(=C(\c1ccccc1)c1ccc(OCCN(C)C)cc1)c1ccccc1` [Tamoxifen], the growth reduction was 100%.
`Cc1cc(O[C@@H](CCC(F)(F)F)c2ccc(C(=O)NCCC(=O)O)cc2)cc(C)c1-c1ccc(C(C)(C)C)cc1` [Adomeglivant] gave a growth reduction of 100%.
`CN1C(C(=O)Nc2ccccn2)=C(O)c2sc(Cl)cc2S1(=O)=O` [Lornoxicam] gave a growth reduction of 97.2%.
`CCOC(=O)N1CCC(=C2c3ccc(Cl)cc3CCc3cccnc32)CC1` [Loratadine] was tested, and the growth reduction was 100%.
Compound `CS(=O)(=O)c1cc(F)cc2c3c(n(Cc4ccc(Cl)cc4)c12)[C@@H](CC(=O)O)CC3` [Laropiprant] has a growth reduction of 96.1%.
Compound `COCCNCCc1cccc(Nc2ncc3c(n2)-c2ccccc2[C@H](c2ccccc2F)C3)c1` [Derazantinib] has a growth reduction of 100%.
In the case of `CO[C@@H](Cc1ccc(OCCc2nc(-c3ccccc3)oc2C)c2ccsc12)C(=O)O` [Aleglitazar], the growth reduction is reported as 92.2%.
`CCC(c1ccccc1)c1c(O)c2ccccc2oc1=O` (stereo not drawn) [Phenprocoumon] gave a growth reduction of 94.6%.
Compound `CNC(=O)c1cc(Oc2ccc(NC(=O)Nc3ccc(Cl)c(C(F)(F)F)c3)c(F)c2)ccn1` [Regorafenib (monohydrate)] has a growth reduction of 100%.
For `CC(C)COc1ccc(CNC(=O)N(Cc2ccc(F)cc2)C2CCN(C)CC2)cc1` [Pimavanserin], the growth reduction was 100%.
Compound `CC(C)(O)c1ccccc1CC[C@@H](SCC1(CC(=O)O)CC1)c1cccc(/C=C/c2ccc3ccc(Cl)cc3n2)c1` [Montelukast (sodium)] has a growth reduction of 100%.
Work on `CCCCCCCOc1ccc(CCC(N)(CO)CO)cc1C(F)(F)F` [Amiselimod (hydrochloride)] yielded a growth reduction of 100%.
Work on `C=CC(=O)Nc1cc(Nc2nccc(-c3cn(C4CC4)c4ccccc34)n2)c(OC)cc1N(C)CCN(C)C` [Almonertinib (hydrochloride)] yielded a growth reduction of 100%.
For `OCCN1CCN(CC/C=C2/c3ccccc3Sc3ccc(Cl)cc32)CC1` [Zuclopenthixol], the growth reduction was 100%.
For `CC(=O)c1cc2c(o1)C(=O)c1ccccc1C2=O` [Napabucasin], the growth reduction was 100%.
For `COC(=O)N[C@H](C(=O)N1CCC[C@H]1c1nc(-c2ccc3c(c2)O[C@@H](c2ccccc2)n2c-3cc3cc(-c4c[nH]c([C@@H]5CCCN5C(=O)[C@@H](NC(=O)OC)C(C)C)n4)ccc32)c[nH]1)C(C)C` [Elbasvir], the growth reduction was 97.8%.
`CCCCN(CCCC)C(=O)CN1C[C@H](c2ccc3c(c2)OCO3)[C@@H](C(=O)O)[C@@H]1c1ccc(OC)cc1` [Atrasentan (hydrochloride)] gave a growth reduction of 100%.
In the case of `CCCCCc1ccc(C=CC(=O)Nc2ccccc2C(=O)O)cc1` [N-(p-amylcinnamoyl) Anthranilic Acid], the growth reduction is reported as 100%.
Work on `Oc1c(I)cc(Cl)c2cccnc12` [Clioquinol] yielded a growth reduction of 100%.
Compound `CCc1oc2ccccc2c1C(=O)c1cc(Br)c(O)c(Br)c1` [Benzbromarone] has a growth reduction of 100%.
In the case of `CCCCCNC(=N)N/N=C/c1c[nH]c2ccc(OC)cc12` [Tegaserod (maleate)], the growth reduction is reported as 100%.
Work on `CN(C)CCOc1ccc(/C(=C(/CCCl)c2ccccc2)c2ccccc2)cc1` [Toremifene (citrate)] yielded a growth reduction of 100%.
Work on `CCN(CC)CCOc1ccc(C(=C(Cl)c2ccccc2)c2ccccc2)cc1` [Clomiphene (citrate)] yielded a growth reduction of 100%.
With `COc1cccc(Nc2ncnn3ccc(CN4CC[C@@H](N)[C@H](O)C4)c23)c1` the growth reduction was 92.5%.
With `O=C(O)C1(c2ccc(-c3ccc(Cl)c(Cl)c3)c(F)c2)CC1` [Itanapraced] the growth reduction was 100%.
`COc1cc2c(cc1Cc1cccc(Cl)c1F)c(=O)c(C(=O)O)cn2[C@H](CO)C(C)C` [Elvitegravir] showed a growth reduction of 100%.
`Cc1nc(Nc2ccc(F)cc2)nc(N2CCc3ccccc3C2C)c1C` (stereo not drawn) [Revaprazan (hydrochloride)] gave a growth reduction of 93.4%.
`OCCN1CCN(CCCN2c3ccccc3Sc3ccc(Cl)cc32)CC1` [Perphenazine] gave a growth reduction of 100%.
In the case of `NC(=O)[C@@H]1CC[C@@H]2CN1C(=O)N2OS(=O)(=O)O` [Avibactam (sodium)], the growth reduction is reported as 96.6%.
`O=C(NC1CCN(CCCCC2(C(=O)NCC(F)(F)F)c3ccccc3-c3ccccc32)CC1)c1ccccc1-c1ccc(C(F)(F)F)cc1` [Lomitapide] showed a growth reduction of 100%.
For `CC[C@H]1[C@@H](O)[C@@H]2[C@H](CC[C@]3(C)[C@@H]([C@H](C)CCC(=O)O)CC[C@@H]23)[C@@]2(C)CC[C@@H](O)C[C@@H]12` [Obeticholic acid], the growth reduction was 94.4%.
